NPSR antagonist: blocks cAMP signaling of the human neuropeptide S receptor. Q6W5P4. 220,000 tested, 1% active. AID 1461. CHO-NPSR cells, cAMP TR-FRET, antagonist mode. Potency, µM (titrated, usually from 38.3 µM), inactives show top-dose activity change, negative = inhibition, most hits filed as inhibitors; note: potency is the fitted concentration of half-maximal effect; % is set by controls: 0 for no effect and ±100 for the full control effect; nearly all actives have a fitted effect of over 50% in size
Target sequence (Q6W5P4 whole entry, looked up): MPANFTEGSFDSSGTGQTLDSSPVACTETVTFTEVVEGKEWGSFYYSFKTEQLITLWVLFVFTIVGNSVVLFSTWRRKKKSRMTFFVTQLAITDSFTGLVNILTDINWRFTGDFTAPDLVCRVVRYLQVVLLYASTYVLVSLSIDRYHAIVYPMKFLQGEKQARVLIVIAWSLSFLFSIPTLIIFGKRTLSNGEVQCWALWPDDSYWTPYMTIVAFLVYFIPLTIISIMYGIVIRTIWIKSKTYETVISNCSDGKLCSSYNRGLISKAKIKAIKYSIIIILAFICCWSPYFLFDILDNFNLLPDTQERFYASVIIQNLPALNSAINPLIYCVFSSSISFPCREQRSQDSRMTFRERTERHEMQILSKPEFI
HTT cytoprotect: cytoprotection in Huntington HTT-Q103 PC12 cell model; Potency, µM (titrated, usually from 56.4 µM), for the others: cytoprotection (ATP increase), actives largely listed as activators; 230,000 tested, 0.14% active; PC12 HTT-Q103 induced, cytoprotection, ATP luminescence, 40 h; note: potency is the fitted concentration of half-maximal effect; % of control where 0% means no effect; nearly all actives have a fitted effect of over 45% in size
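PC12 cells stably carrying ecdysone-inducible Htt exon 1 (Q103)–GFP were induced with 100 nM tebufenozide (final) alongside library compounds in a dose series. Cytoprotection was scored as retained ATP by ATPlite luminescence.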
IMPase Li cell: cell-permeable IMPase inhibitors with lithium potentiation | Potency, µM (doses to about 59.4 µM), for the others: at the top dose activity, negative = IMPase inhibition, actives largely listed as inhibitors | 210,000 tested, 0.35% active | CHO-M1 cells, IP1 TR-FRET (IP-One), carbachol + lithium;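 note: IP1 builds up when IMPase is blocked and the TR-FRET signal falls; potency is the fitted concentration of half-maximal effect; plate controls were basal vehicle for no effect and high inhibitor control for full effect; nearly all actives have a fitted effect of over 50% in size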
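CHO cells stably expressing M1 receptor (2000/well) were cultured 16–30 h, then exposed to compounds with a small lithium addition for 30 min at 37C. IP1 was measured by TR-FRET competition; AC50 from Hill fits.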
PNC inhibitor: blocks assembly of the perinucleolar compartment | PC3M PTB-GFP, PNC prevalence imaging, 16 h; hits give low values | activity change (PNC), negative = inhibition, % at 10 µM | 140,000 tested, 3.1% active | AID 2417;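 active = readout at or below -70, meaning at least 70% loss of cells showing the perinucleolar compartment, a nuclear body marking cancer cells; inconclusive = readout between -30 and a set limit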;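 note: plate controls were DMSO wells for no effect and camptothecin positive control wells for full effect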
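PC3M cells stably expressing PTB-GFP, 750–1000 cells/well, treated 16 h at 37 °C with compound (23 nl of library stock), in duplicate. After paraformaldehyde fixation and Hoechst stain, imaged at 20x; PNC prevalence scored by image analysis.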
IMPase cell inh: cell-permeable inhibitors of inositol monophosphatase (IMPase); AID 901; inhibition (IP1 accumulation), % at 46.1 µM; P97697; CHO-M1 cells, IP1 accumulation, HTRF TR-FRET ratio; 120,000 tested, under 10 active; active = well fitted curve in the direction sought with a large enough effect in the signal ratio, not every such curve was filed as active; inconclusive = small, poorly fitted or top-dose-only effect, or a change in a side signal; inactive = no such curve, though single readings can be large or run the other way; the % refers to the signal ratio;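 note: cells stimulated with carbachol in lithium chloride buffer; plate controls were DMSO basal wells for no effect and reference inhibitor wells for full effect; higher means more IMPase inhibition seen as more IP1 and lower FRET ratio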
Target sequence (P97697 whole entry, looked up): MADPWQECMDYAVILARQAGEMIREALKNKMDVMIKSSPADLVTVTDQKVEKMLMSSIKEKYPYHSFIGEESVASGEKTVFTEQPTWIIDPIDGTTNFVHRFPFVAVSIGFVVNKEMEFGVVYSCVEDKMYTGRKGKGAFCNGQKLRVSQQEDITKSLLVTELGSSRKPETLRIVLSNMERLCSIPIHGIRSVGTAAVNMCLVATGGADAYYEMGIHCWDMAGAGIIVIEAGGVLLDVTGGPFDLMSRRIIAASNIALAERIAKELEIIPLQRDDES
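Elevated IP1 in lysates lowers TR-FRET signal (665/620 ratio and 620 channel reported). Cells were CHO-M1, given carbachol (50 uM as added) plus 50mM LiCl, pH 7.4, 30 min, 37C; compounds titrated up to 46 uM; AC50 by Hill equation.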
HttQ103 aggreg: reduces HttQ103-GFP aggregates in PC12 cells. Potency, µM (series often up to 46.1 µM), for inactives: at the top dose activity change, negative = inhibition, usual class: inhibitors. AID 1688. 220,000 tested, 1.1% active. PC12 HttQ103-GFP aggregates, Acumen cytometry, 40 h; note: potency is the fitted concentration of half-maximal effect; % is set by controls: 0 for no effect and ±100 for the full control effect; nearly all actives have a fitted effect of over 60% in size
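PC12 cells with ecdysone-inducible HTT exon1 Q103-GFP, induced by 100 nM tebufenozide, given compounds in a concentration series. GFP aggregates (1–25 um, 6 SD above background) counted in lysates by laser-scanning cytometry, 488 nm excitation.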
Starred values were filed as active, the others as inactive; ? = inconclusive; · = no result given; [ ] = another dose, or the depositor's remark. This is a sample that favours compounds with a hit; in the whole collection about 3.4% have one here. Unless noted, calls come from the whole dose curve; as a rule, active = well fitted curve in the direction sought with a large enough effect; inconclusive = small, poorly fitted or top-dose-only effect, or another doubt; inactive = no such curve, though single readings can be large; an effect the other way counts as inactive or inconclusive.

SMILES	NPSR antagonist	HTT cytoprotect	IMPase Li cell	PNC inhibitor	IMPase cell inh	HttQ103 aggreg
CCOC(=S)SCC(=O)Nc1nc(C)c(C)s1	-46%	6%[10 µM]	·	·	·	-17%[9.22 µM]
Cn1nccc1C(=O)Oc1ccc(/C=N/NC(=O)c2ccccc2O)cc1	-12%	0.89µM*	23%	·	·	?
CCC(C)Oc1ccc(/C=C/c2[nH]c(=O)[nH]c(=O)c2[N+](=O)[O-])cc1OC (stereo not drawn)	-23%	-9%	-9%	·	·	19%
Cc1ccc(OCC(=O)NNC(=S)NC(=O)C(C)(C)C)c(Br)c1	-16%	·	8%	·	·	11µM*
O=C(NCc1ccccc1)c1ccc(-c2ccccc2C(F)(F)F)o1	?	-147%	3%	-84*	·	?
Cc1cc(-n2c(C)cc(C(=O)CN3C(=O)NC4(CCCCC4)C3=O)c2C)no1	-7%[46.1 µM]	-10%[10 µM]	9%	?	0	9%
COc1ccc2c(c1)c(CCN1C(=O)c3ccccc3C1=O)cn2C(=O)c1ccco1	?	-21%	8.9µM*	-3	-10	11%
CCOC(=O)C1C(C(=O)Nc2cccc(C(F)(F)F)c2)C1C(=O)NC(C)C (stereo not drawn)	1%	15%[10 µM]	-9%	·	·	-10%
O=C(c1cnn(-c2ccccc2)c1)c1ccccc1O	-2%[46.1 µM]	2%[10 µM]	16%	-29	0	11µM*
O=C(N/N=C/c1c(Nc2cccc(C(F)(F)F)c2)nc2ccccn2c1=O)c1ccccc1[N+](=O)[O-]	-25%	23%[10 µM]	-3%	-113*	9	?
O=C(Oc1c(CN2CCOCC2)cc(Cl)c2cccnc12)c1ccccc1Cl	7.9µM*	-120%	19%	·	·	?
CC(C)c1ccc(C(=O)CC2(O)C(=O)N(CCc3ccccc3)c3ccc(Cl)cc32)cc1 (stereo not drawn)	·	·	·	·	9	·
COc1ccc(NCc2nc3ccccc3n2CCOc2ccccc2)cc1	-13%[46.1 µM]	1%[10 µM]	12%	?	16	?
O=C(CSc1nc2ccc(Cl)cc2[nH]1)NCc1ccco1	0%[46.1 µM]	-6%[10 µM]	9%[38.3 µM]	-3	2	16%[9.22 µM]
COc1ccc(CCNC(=O)Cn2ccc3c(OC)cccc3c2=O)cc1OC	6%	-21%[10 µM]	·	·	·	-2%[9.22 µM]
CCn1c(/C=C/Nc2ccccc2)[n+](CC)c2cc(Cl)c(Cl)cc21	-45%	-56%[10 µM]	16%	-96*	·	?
Oc1ccc(N=Nc2n[nH]c(-c3ccc(Cl)cc3)n2)cc1	-13%[46.1 µM]	-58%	0%[38.3 µM]	19	-4	18µM*
O=C(Nc1ccc([N+](=O)[O-])cc1)Nc1nc(-c2ccc(Cl)s2)cs1	6.3µM*	-72%[10 µM]	7%	44	·	?
CCn1c(-c2ccc(N)cc2)nc2ccccc21	-3%[46.1 µM]	3%	-5%[38.3 µM]	-7	-2	-7%
CCOC(=O)c1c(-c2ccc(F)cc2)csc1NC(=O)C1CC=CCC1C(=O)O (stereo not drawn)	-22%	-20%	1%	·	·	21%[9.22 µM]
CC(C)NS(=O)(=O)c1ccc(CCC(=O)N2CCc3ccccc3C2)cc1	-3%	-2%	-2%	·	·	6%
CCC(C)c1ccc(NC(=O)COC(=O)c2nc3nccc(C)n3n2)cc1 (stereo not drawn)	9%	-23%	2%	·	·	20%
COc1ccc(NS(=O)(=O)c2ccc(O)c(NC(=O)c3ccc(S(=O)(=O)N4CCCCCC4)cc3)c2)cc1	3%	-20%[10 µM]	10%	51	·	-5%
Cc1cc(C(F)(F)F)c2c(N)c(C(=O)Nc3cc(C)on3)sc2n1	?	-6%[10 µM]	11µM*	8	-10	-6%
COc1ccc(C2(C(=O)Nc3nncs3)CCCC2)cc1	-4%[46.1 µM]	12%	5%[38.3 µM]	-80*	-13	4%[9.22 µM]
SMILES	NPSR antagonist	HTT cytoprotect	IMPase Li cell	PNC inhibitor	IMPase cell inh	HttQ103 aggreg
CCOC(=O)N/N=C/c1cn(Cc2ccc(Cl)cc2)c2ccccc12	-32%	·	-3%	-105*	·	13%
CCOC(=O)Nc1nc(-c2ccccc2)c(C(=O)c2ccccc2)s1	?	-134%	?	-83*	-7	?
CCOC(=O)c1ccc(COC(=O)CCc2nc3ccccc3[nH]c2=O)o1	-6%[46.1 µM]	-7%[10 µM]	-1%[38.3 µM]	11	-5	2.8µM*
C[C@H]1CN(CCO)CCN1c1ccccc1	·	-4%[10 µM]	-16%	·	·	·
O=C(CN1CCCCCC1)Nc1ccccc1F	6%[46.1 µM]	25%[10 µM]	2%	-85*	-11	-11%
S=c1[nH]ncn2c1cc1oc3ccccc3c12	10µM*	·	1.1µM*	·	·	9%
COc1ccc(CNc2ncncc2-c2ccc3c(c2)OCO3)c(OC)c1	·	3%	14%	·	·	·
O=C1C=CCC(/C=C/c2ccccc2)O1 (stereo not drawn)	16%	·	-1%	?	·	10µM*
COC(=O)COc1cccc(-n2cnnn2)c1	-9%[46.1 µM]	7%	-6%[38.3 µM]	-18	?	0%
O=C(COc1ccc2oc(-c3ccccc3)cc(=O)c2c1)Nc1ccccc1	-22%	-2%[10 µM]	?	-112*	-2	-13%
Cc1nc(N2CCCCC2)c(C#N)c(C)c1[N+](=O)[O-]	-16%	-20%[10 µM]	2%	·	·	0%
COc1ccc2nc(NC(=O)Nc3ccccc3)sc2c1	-8%	-230%	13%	2	·	6%
CCOc1cc(C2CC(=O)Nc3cc(C)c(C)cc32)ccc1O (stereo not drawn)	-15%[46.1 µM]	-8%	8%[38.3 µM]	-139*	1	-9%
O=C(CN1CC(c2ccccc2)CC1=O)OCc1ccccc1F (stereo not drawn)	-22%[46.1 µM]	-10%[0.074 µM]	53%[38.3 µM]	-91*	17	-25%
CCc1ccc(-c2csc(NC(=O)c3cccnc3)n2)cc1	4%	·	4%	3	·	-8%
O=C(COc1ccc(S(=O)(=O)NC2CCCCC2)cc1)N1CCN(c2cccc(Cl)c2)CC1	-16%[46.1 µM]	-22%	22%[38.3 µM]	-25	4	16µM*
CC1=C([N+](=O)[O-])C(c2cccc(Br)c2)C2=C(N1)c1ccccc1C2=O (stereo not drawn)	?	-98%	47%[38.3 µM]	-83*	9	?
Cc1ccc(NC(=S)N(C)Cc2cn(C)c3ccccc23)cc1	-21%	8%[10 µM]	7%	?	·	35µM*

From PubChem
